# Test results as given in the supplement of paper PMC3334620.
# In all, about 33,000 sequences were measured (“E-score (-0.5 to 0.5)”: median about -0.0014, highest 2% from about 0.25 on). Many of the other results were omitted from the sample, so the highest values are more common in it than they were.
# Target: T1, Cad1 (UniProt P24813)
# T1 sequence: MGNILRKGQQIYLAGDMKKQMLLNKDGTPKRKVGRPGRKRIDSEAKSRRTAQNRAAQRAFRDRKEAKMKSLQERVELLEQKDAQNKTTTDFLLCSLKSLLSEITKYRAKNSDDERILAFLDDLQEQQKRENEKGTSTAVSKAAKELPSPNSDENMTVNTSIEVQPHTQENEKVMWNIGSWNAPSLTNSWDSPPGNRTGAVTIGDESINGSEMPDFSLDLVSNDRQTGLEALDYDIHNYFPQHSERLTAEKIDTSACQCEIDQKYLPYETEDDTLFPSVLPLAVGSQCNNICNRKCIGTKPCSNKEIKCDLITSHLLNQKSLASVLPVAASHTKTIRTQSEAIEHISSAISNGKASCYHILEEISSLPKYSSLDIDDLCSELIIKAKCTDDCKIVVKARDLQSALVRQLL
# Assay: PBM E-score (8-mer binding enrichment) (E-score (-0.5 to 0.5)); higher = stronger / more preferred TF binding
# Conditions: protein concentration: 100 nM; construct: GST-full length
# Description: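 Universal 'all 10-mer' protein binding microarrays (Agilent AMADID 015681) probed with GST-tagged S. cerevisiae TFs (full-length or DBD) made by in vitro transcription/translation (PURExpress), about 100-200 nM. Bound TF was detected with fluorescent anti-GST. Each ungapped 8-mer (which stands for itself and its reverse complement) is scored by the PBM enrichment score (E-score), a modified Wilcoxon-Mann-Whitney statistic from -0.5 to +0.5, computed with the Universal PBM Analysis Suite. Scale: above 0.35 generally sequence-specific binding.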
row,Sequence,PBM E-score
1,AAGAGTCG,0.0695
2,ATGAATAG,0.0469
3,ATCATAGA,0.146
4,GCCGCAAC,0.0201
5,CGCGATTA,0.187
6,TGACCACA,-0.0368
7,AAACGGAA,0.266
8,AGTTAGTA,0.0725
9,GGGTCTAC,-0.0723
10,GTACATAA,0.0232
11,CGCGCGAA,0.175
12,GAACGAAA,-0.0129
13,ATTATATA,0.306
14,AGTTTGTG,-0.0199
15,CAGATCGC,-0.038
16,GCTTATTA,0.369
17,TTAGCTAA,0.298
18,AGTGCGAG,-0.0178
19,AATTTATC,0.293
20,GAACCGAC,0.105
21,AACCAGAC,-0.0829
22,CCAAATCA,-0.041

row,Sequence,PBM E-score
1,TTAGATAA,0.105
2,ACAAATTG,0.202
3,CTTAAAGA,-0.0851
4,ACAAATCA,0.279
5,CGCGCTGA,0.219
6,ACCAGGCA,-0.169
7,TGTTGGAA,0.192
8,GTTGGAAA,-0.0664
9,GAAGCCAA,-0.183
10,AGTCAGGA,0.141
11,ATTCCGGG,0.122
12,ACAGCACG,-0.0152
13,GCGTCGAA,0.116
14,GTTATTCA,0.251
15,TGGCGCAA,-0.0637
16,ACTTCACT,-0.00075
17,CAGCTGAG,0.0708
18,ACGATCGT,-0.0266
19,GTTAGTGA,-0.0153
20,AATCAGCT,0.274
21,ACGGCCCT,-0.0728
22,AATTAGGG,-0.172

row,Sequence,PBM E-score
1,GCATATCA,0.278
2,ACAACGAA,0.145
3,AATATTTG,0.255
4,ATTAACAC,0.275
5,AACGATAT,0.271
6,CCTCCAGA,-0.208
7,GTCTAGTA,0.0789
8,ATTAGGGC,-0.0576
9,ACTTACAC,-0.0153
10,ATAACGAC,0.189
11,AACTAAAG,0.2
12,CCCTGTGA,-0.161
13,CTACGGCC,-0.0892
14,ACGGAGAC,0.128
15,AGAATTCA,0.126
16,GATCGCGC,0.118
17,CGGAGTAA,0.109
18,TACGAAAA,0.0721
19,AAAAGTAA,0.265
20,CTATTTGC,-0.0458
21,ACATTAAA,0.11
22,CTAGATAG,0.0131

row,Sequence,PBM E-score
1,TGTACACA,0.256
2,AAGGTTGC,-0.00934
3,AATAAAGA,0.195
4,AACCCGTG,-0.317
5,GCCAACAA,-0.0504
6,TAAATATA,0.277
7,ACTCGTAT,0.0214
8,TAGCCGAA,-0.0837
9,CGTCAAAC,-0.0838
10,AGTCAAGA,0.121
11,ATTTTTAG,0.0211
12,AGGGATCG,-0.207
13,CCGCCCTA,-0.00222
14,ATTTGGAG,-0.204
15,AATCGATT,0.198
16,CACTTCCC,-0.118
17,GATTTCTA,0.123
18,ATGCGACC,0.0488
19,ATTATGTG,0.25
20,CTTACATA,0.278
